High-throughput results (PubChem BioAssay)
Anaer choline gr: choline-fed anaerobic bacterial growth inhibition; AID 1963822; calls only; Gram-negative bacterium anaerobic choline minimal medium, absorbance growth; stronger effect = lower value; 0.2% of 55,000 active; call rule not given here
Starred values were filed as active, the others as inactive; i = inactive; + = active, no number; ! = not confirmed by another sample. The full list was thinned out, with hits kept by preference.

SMILES	Anaer choline gr
CCN1CCc2nc(NC(=O)c3ccc(S(=O)(=O)N4CCc5ccccc5C4)cc3)sc2C1	+
O=C1Nc2ccccc2C1Cc1ccccc1F (stereo not drawn)	i
CCOc1ccc(-n2c(=O)c3c4c(sc3n(CC(=O)N3CCC(C)CC3)c2=O)CCC4)cc1	i
NC(N)=N/N=C/c1c(Cl)cccc1Cl	+!
CCCCCCCCCCC/C=C\C/C=C\CCCC(=O)O	+
CCOc1ccc(NC(=O)C(CC)Sc2nc3ncccc3[nH]2)cc1 (stereo not drawn)	+
O=C(NCc1ccccn1)c1nc(-c2ccc(N3CCCC3)cc2)no1	i
O=C(Nc1ccc(-c2nc3ccccc3s2)c(Cl)c1)c1ccc2c(c1)OCCO2	i
Cc1[nH]c(C)c(S(=O)(=O)N2CCc3ccccc3C2)c1C(=O)N1CCCC1	i
CCOC(=O)c1ccccc1NC(=O)Cn1c(=O)c(CNc2ccc(C)cc2)cc2ccc(OC)cc21	i
CCCN1CCN(C(=O)c2cc3sc(C)c(CN4CCCCC4)c3[nH]2)CC1	i
CCCCC/C=C\C/C=C\CCCCCCCC(N)=O	i
COc1cccc2c1Oc1ncccc1N(C(=O)Nc1ccc3c(c1)OCCO3)C2	i
Cc1ccc(S(=O)(=O)Nc2ccccc2-c2ccc3cc(C)ccc3n2)cc1	i
CC(C)CN1CCN(S(=O)(=O)c2ccc(-c3nnc(C4CCCC4)o3)o2)CC1	i
COc1ccc2c(c1)c(C1=C(c3c[nH]c4ccccc34)C(=O)NC1=O)cn2CCCN(C)C	i
Cn1cc(C2=C(c3cn(CCCSC(=N)N)c4ccccc34)C(=O)NC2=O)c2ccccc21	i
O=C(c1coc(-c2ccccc2)n1)N1CCCN(Cc2noc(-c3ccccc3)n2)CC1	i
CC(C)(O/N=C(\C(=O)N[C@@H]1C(=O)N2C(C(=O)[O-])=C(C[n+]3ccccc3)CS[C@H]12)c1csc(N)n1)C(=O)O	i
CC(C)CN1CCN(S(=O)(=O)c2ccc(-c3nnc(C(C)C)o3)o2)CC1	+
COc1cccc(-c2nnc3c4c5c(sc4ncn23)CCCC5)c1	i
C=CCn1c(=O)n([C@@H]2O[C@H](CO)[C@@H](O)[C@H]2O)c2nc(N)[nH]c(=O)c21	i
Cc1noc2ncn(Cc3ccccc3)c(=O)c12	i
COC(=O)[C@@H](N)CSC/C=C(\C)CC/C=C(\C)CCC=C(C)C	i
CCC(C)NC(=O)c1nn2c(C)cc(C)nc2c1-c1ccc(OC)c(S(=O)(=O)N2CCCC2)c1 (stereo not drawn)	i
SMILES	Anaer choline gr
CCN1CCN(C(=O)[C@@H]2CCCN2C(C)=O)CC1	i
O=C(NC1CCCCC1)C1CCN(c2ccnc(-c3ccc(F)cc3)n2)CC1	i
CCN1CCN(CCNc2nc(C3CC3)nc3c2CCC3)CC1	+
CCSc1nnc(-c2nn(C)c3c2CN(C(=O)c2ccccc2Br)CC3)n1C	i
COc1cc(CC2C(=O)Nc3ccccc32)cc(Cl)c1OC (stereo not drawn)	i
COc1ccc(-n2ccc(=O)c(-c3nc(-c4ccc(OC)c(OC)c4)no3)n2)cc1	i
CC(C)(C)c1ccc(S(=O)(=O)/C=C/C#N)cc1	+
Cc1csc(-c2cc(S(=O)(=O)NC3CCCC3)cn2CC(=O)N2CCCCC2)n1	i
CCC1Oc2ccc(Cl)cc2N(CC(=O)Nc2nnc(Cc3cn(C)c4ccccc34)s2)C1=O (stereo not drawn)	i
CC(Sc1nnc(-c2ccncc2)o1)C(=O)Nc1ccc2c(c1)OCCO2 (stereo not drawn)	i
CCC(=O)N1CCCN(S(=O)(=O)CC)CC1	i
O=C(Nc1cnn(-c2ncc(N3CCCC3)cn2)c1)C1CCC1	+
Cc1cc(C(=O)N2CCCC2c2c(C)noc2C)no1 (stereo not drawn)	i
CCCCC/C=C\CC1OC1C/C=C\C/C=C\CCCC(=O)O (stereo not drawn)	i
O=C(CCC1=NS(=O)(=O)c2ccccc2N1)NCc1ccc(F)cc1	i
CN1CCN(CCNc2nc(C3CC3)nc3c2CCC3)CC1	i
O=C(O)CCC/C=C\C[C@@H]1[C@@H](/C=C/[C@@H](O)COc2cccc(C(F)(F)F)c2)[C@H](O)C[C@@H]1O	+!
CC1CCCN(c2ccc(NC(=O)c3ccccc3Cl)c(C(=O)O)c2)C1 (stereo not drawn)	+
COc1ccccc1NC(=O)NCc1ccnc(N2CCCCC2)c1	+
COc1cc2c(cc1OC)C(C(=O)Nc1ccc(Oc3ccccc3)cc1)C(c1cccnc1)N(C)C2=O (stereo not drawn)	i
Cc1[nH]c(C)c(S(=O)(=O)N2CCC(C(=O)N3CCc4ccccc43)CC2)c1C(=O)N1CCCCC1	i
O=c1[nH]c(N2CCc3ccccc3C2)nc2c(-c3ccccc3)csc12	i
CCOC(=O)C1(C)C=C(Nc2ccc(O)c(C(=O)O)c2)C(=O)N1c1ccccc1 (stereo not drawn)	i
Cc1ccc(NC(=O)CSc2nnc(-c3ccncc3)o2)cc1Cl	i
COC(=O)c1c(-c2cccc(Cl)c2)noc1N1CCc2ccccc21	i
SMILES	Anaer choline gr
COC(=O)c1cccc(NC(=NCc2ccncc2)NC(=O)c2ccc3c(c2)OCO3)c1	i
COC(=O)c1cc(S(=O)(=O)N2CCCC2C(=O)Nc2cccc(Br)c2)cn1C (stereo not drawn)	i
CCOc1ccccc1NC(=O)N(C)CCc1noc(COc2ccc(Cl)cc2)n1	i
CC(C)OC(=O)CCCC=CCC1C(O)CC(O)C1CCC(O)CCc1ccccc1 (stereo not drawn)	i
Cc1cc(N2CCCC2)n2nc(C(F)(F)F)c(-c3ccc(Cl)cc3)c2n1	i
COc1ccc(NS(=O)(=O)c2cc(-c3cc(C(F)(F)F)[nH]n3)sc2C)cc1Cl	i
O=c1[nH]c2cc(Br)c(S(=O)(=O)NCc3ccc4c(c3)OCO4)cc2[nH]1	i
CN(C)c1ccc(NC(=O)c2ccc(Br)cc2)c(C(=O)O)c1	i
O=C(CCC(=O)N1CC=C(c2c[nH]c3ccccc23)CC1)NCc1cccc(Cl)c1	+
CCc1ccc(-c2[nH]c3ccccc3c2NC(=O)Nc2cccc(C(=O)OC)c2)cc1	i
O=C(CSc1nnc(-c2cc3ccccc3[nH]2)o1)Nc1ccc2c(c1)OCO2	i
c1ccc(-n2nnnc2SCCNCc2ccc3c(c2)OCCO3)cc1	i
Cc1cccc(NC(=NCc2ccncc2)NC(=O)c2ccc3c(c2)OCO3)c1	+
CN1CCN(S(=O)(=O)c2cc(-c3ccc(=O)[nH]n3)ccc2Cl)CC1	i
CCCCC/C=C\C/C=C\C/C=C\C/C=C\CCCCCC(=O)O	i
Cc1ccc(-c2noc3ncnc(N4CCC(C(=O)N(C)c5cc(C)ccc5C)CC4)c23)cc1	i
CCOc1ccc2c(c1)sc1nc(-c3ccc(O)cc3)c(NC(C)(C)C)n12	i
CC(=O)N1CCc2cc(S(=O)(=O)NC(C(=O)NCCc3ccc(S(N)(=O)=O)cc3)C(C)C)ccc21 (stereo not drawn)	i
O=C(NC(Cc1c[nH]c2ccccc12)C(=O)NCc1ccccc1)c1ccccc1 (stereo not drawn)	i
Cc1ccc(NC(=O)CSc2nc(-c3ccc(C(C)C)cc3)no2)cc1	i
CCOC(=O)c1[nH]c(C)c(CN(Cc2ccc(C)cc2)C(=O)Nc2cc(C)ccc2OC)c1C	i
